# Pf apPOL block: Pf-apPOL inhibitors, biochemical, fluorescence. Plasmodium falciparum apicoplast DNA polymerase (apPOL). inhibition, % at 10 µM. actives 0.25% (n = 210,000). Recombinant Pf-apPOL, molecular beacon fluorescence, 1.5 h
# mHTT CaM bind: mutant huntingtin-calmodulin interaction inhibitors – biochemical, AlphaScreen, primary screen. AlphaScreen His-mHTT/GST-CaM binding, luminescence. P42858. inhibition, % at 15 µM. actives 3.6% (n = 190,000). AID 1671202, 2021;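 further: 0% = both proteins with DMSO and 100% = one protein alone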
# Target sequence (P42858 whole entry, looked up, stated change not applied): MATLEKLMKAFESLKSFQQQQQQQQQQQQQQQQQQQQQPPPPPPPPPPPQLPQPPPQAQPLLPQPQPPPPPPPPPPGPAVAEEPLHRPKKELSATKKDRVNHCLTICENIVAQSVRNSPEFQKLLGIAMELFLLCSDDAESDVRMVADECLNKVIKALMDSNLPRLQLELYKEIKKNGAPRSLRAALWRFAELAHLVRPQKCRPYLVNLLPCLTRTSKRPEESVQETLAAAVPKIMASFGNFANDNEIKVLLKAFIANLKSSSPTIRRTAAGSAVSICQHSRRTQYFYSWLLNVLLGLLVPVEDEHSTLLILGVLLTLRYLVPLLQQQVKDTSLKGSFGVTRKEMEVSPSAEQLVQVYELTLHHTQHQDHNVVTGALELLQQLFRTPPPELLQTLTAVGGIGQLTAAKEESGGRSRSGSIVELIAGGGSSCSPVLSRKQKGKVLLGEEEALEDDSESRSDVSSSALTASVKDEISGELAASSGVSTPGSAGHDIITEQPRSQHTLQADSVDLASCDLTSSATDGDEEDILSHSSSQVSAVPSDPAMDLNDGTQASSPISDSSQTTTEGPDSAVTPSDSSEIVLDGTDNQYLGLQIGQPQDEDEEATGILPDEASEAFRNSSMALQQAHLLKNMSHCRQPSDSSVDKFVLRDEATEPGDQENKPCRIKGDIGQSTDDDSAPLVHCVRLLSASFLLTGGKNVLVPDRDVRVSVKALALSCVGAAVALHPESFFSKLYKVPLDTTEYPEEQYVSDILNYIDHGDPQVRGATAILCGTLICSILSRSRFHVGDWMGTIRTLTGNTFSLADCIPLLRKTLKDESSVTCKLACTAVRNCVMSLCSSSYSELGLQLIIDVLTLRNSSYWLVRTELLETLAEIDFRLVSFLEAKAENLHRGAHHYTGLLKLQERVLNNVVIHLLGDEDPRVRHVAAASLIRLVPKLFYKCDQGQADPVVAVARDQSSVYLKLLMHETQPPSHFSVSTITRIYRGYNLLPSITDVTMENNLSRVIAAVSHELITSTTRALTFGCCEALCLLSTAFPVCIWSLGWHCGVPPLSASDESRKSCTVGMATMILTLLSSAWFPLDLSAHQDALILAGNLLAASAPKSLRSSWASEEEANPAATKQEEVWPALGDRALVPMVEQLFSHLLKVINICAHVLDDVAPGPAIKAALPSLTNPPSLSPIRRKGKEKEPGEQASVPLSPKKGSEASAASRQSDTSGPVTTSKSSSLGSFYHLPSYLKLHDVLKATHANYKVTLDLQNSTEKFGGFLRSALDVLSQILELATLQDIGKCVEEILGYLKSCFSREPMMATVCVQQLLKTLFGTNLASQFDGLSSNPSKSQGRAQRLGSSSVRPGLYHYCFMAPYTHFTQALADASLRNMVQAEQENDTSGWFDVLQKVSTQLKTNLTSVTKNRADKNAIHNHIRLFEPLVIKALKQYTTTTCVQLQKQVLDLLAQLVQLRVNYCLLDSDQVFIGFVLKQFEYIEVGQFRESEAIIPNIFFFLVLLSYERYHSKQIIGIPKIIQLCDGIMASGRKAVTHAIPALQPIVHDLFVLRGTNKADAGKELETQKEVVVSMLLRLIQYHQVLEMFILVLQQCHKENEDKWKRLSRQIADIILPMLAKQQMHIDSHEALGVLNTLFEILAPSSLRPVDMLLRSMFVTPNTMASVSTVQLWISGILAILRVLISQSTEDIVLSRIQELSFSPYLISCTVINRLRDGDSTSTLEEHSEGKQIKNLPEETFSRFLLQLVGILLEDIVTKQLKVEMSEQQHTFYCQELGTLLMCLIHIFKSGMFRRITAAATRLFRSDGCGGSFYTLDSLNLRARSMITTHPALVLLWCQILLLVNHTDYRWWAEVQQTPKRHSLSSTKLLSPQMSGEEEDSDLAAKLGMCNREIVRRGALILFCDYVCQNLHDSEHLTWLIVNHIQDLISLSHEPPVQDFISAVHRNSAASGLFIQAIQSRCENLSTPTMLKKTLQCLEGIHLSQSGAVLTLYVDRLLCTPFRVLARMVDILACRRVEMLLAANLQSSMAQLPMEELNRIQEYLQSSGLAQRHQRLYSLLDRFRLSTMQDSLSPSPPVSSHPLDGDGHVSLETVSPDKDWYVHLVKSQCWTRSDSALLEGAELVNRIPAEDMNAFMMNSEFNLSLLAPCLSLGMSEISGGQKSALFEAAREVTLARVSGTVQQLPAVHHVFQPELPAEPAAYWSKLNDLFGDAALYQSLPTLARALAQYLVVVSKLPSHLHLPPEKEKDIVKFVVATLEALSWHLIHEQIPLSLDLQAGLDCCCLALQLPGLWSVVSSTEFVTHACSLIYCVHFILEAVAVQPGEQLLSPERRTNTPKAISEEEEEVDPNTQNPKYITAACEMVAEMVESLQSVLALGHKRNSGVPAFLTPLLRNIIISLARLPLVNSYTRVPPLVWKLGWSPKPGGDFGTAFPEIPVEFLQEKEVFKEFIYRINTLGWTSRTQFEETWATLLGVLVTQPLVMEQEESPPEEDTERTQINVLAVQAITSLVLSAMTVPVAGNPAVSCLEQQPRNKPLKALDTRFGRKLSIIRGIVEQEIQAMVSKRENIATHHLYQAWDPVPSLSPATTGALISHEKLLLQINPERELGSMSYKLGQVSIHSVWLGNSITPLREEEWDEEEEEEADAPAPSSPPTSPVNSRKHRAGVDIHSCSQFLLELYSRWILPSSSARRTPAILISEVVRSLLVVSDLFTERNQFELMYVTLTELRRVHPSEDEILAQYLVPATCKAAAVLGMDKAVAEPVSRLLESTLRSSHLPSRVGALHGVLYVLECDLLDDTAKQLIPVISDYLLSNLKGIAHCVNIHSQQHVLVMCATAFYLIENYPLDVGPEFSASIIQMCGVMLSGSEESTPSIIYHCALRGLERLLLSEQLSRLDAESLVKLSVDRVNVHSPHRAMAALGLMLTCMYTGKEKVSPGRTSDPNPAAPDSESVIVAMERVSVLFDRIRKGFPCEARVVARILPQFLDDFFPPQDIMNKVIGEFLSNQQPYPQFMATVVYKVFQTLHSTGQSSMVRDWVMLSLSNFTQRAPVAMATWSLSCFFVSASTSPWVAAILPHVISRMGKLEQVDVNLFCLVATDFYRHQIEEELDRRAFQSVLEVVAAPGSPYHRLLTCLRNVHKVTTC
# An asterisk follows results filed as active; / = not tested or not shown. A selection: hits, their analogues and other compounds. The true share with any hit is near 3.6%. No stated cut-off is given here; in the data, active means inhibition above about 50%; inactive means the rest.
SMILES,Pf apPOL block,mHTT CaM bind
CCCCC(=O)N1CCN(c2nc(C(C)C)c3c(c2C#N)CC(C)(C)OC3)CC1,-5,-2
COc1cccc(C2CC(c3cccc(Cl)c3)n3ncnc3N2)c1 (stereo unspecified),1,5
Brc1csc(CN2CCc3nc(N4CCOCC4)ncc3C2)c1,4,57*
Cc1ccc(-n2cc(C3CCN(C(=O)c4ccc(N(C)C)cc4)CC3)cn2)cc1,-5,63*
CCOc1ccc(CN2CCc3nc(Nc4ccccc4)ncc3C2)cc1OC,-2,-6
CCc1ccc(S(=O)(=O)N2CCC(CN3CCCCCC3)CC2)cc1,2,100*
CNC(=O)Cc1csc(NC(=O)Cc2cc(=O)[nH]c(SCc3ccccc3F)n2)n1,4,-4
COc1ccc(CNC(=O)C2CCCN(c3ccc(N4CCOCC4)nn3)C2)cc1 (stereo unspecified),-9,-4
CCCN(C)C(=O)c1ccc(-n2cc(CNC(=O)C3CCC3)cn2)cc1,-2,-2
Cc1cc(/C=C2/SC(=O)NC2=O)c(C)n1-c1cccnc1,3,13
CC(C)c1ccccc1NC(=O)CCN1C(=O)c2cccc([N+](=O)[O-])c2C1=O,6,1
O=C1c2ccccc2C(=O)c2c1oc1c3c(ccc21)OCN(C1CCCC1)C3,50,78*
Cc1ccc2[nH]c3c(c2c1)CCC3O (stereo unspecified),-4,78*
O=C(NC1CC2CC1N(C(=O)Cc1ccc(OC(F)(F)F)cc1)C2)c1cccnc1 (stereo unspecified),-6,7
COc1ccccc1OCC(O)CN1CCN(c2ccc(F)cc2)CC1 (stereo unspecified),-10,-14
O=C1NN(c2ccc(Br)cc2)C(=O)/C1=C/c1ccc([N+](=O)[O-])o1,5,97*
O=c1[nH]c(/C=C/c2cc(Br)ccc2O)nc2ccccc12,2,-1
COc1ccc(-c2ccc(=O)n(CCCC(=O)Nc3nccs3)n2)cc1OC,2,-10
Cc1nc(C)c(-c2csc(NCc3ccco3)n2)s1,-6,12
CC(C)NC(=O)C1CC(=O)N(Cc2ccccc2F)C1 (stereo unspecified),-1,-4
CN(C)c1ccc(C=Cc2ccc3ccccc3[n+]2C)cc1,2,/
C=CCc1ccccc1OCC(O)CN1CCCCC1 (stereo unspecified),-6,-6
N#Cc1nc(COc2ccc(Br)cc2)oc1N1CCCCC1,-3,51*
COc1ccc(C(=O)N2CCCC(c3noc(-c4ccccc4OC)n3)C2)cc1OC (stereo unspecified),3,5
CC(C)C1C(=O)N(Cc2cn(Cc3ccco3)nn2)CCS(=O)(=O)N1Cc1ccc(-c2cccc(N(C)C)c2)cc1 (stereo unspecified),-4,65*
SMILES,Pf apPOL block,mHTT CaM bind
CNC(=O)CN1c2ccccc2C(C)(C)C12C=Cc1cc([N+](=O)[O-])ccc1O2 (stereo unspecified),-4,96*
COc1cc(C=Nc2ccc(O)c(-c3nc4ccccc4s3)c2)ccc1O,2,79*
O=C(Nc1ccc(-n2cnnn2)cc1)c1ccc(-n2ccnc2)nn1,-3,-5
CCOC(=O)C1Oc2ccccc2C(C(=O)OC)=C1C(=O)OC (stereo unspecified),-7,3
Cn1nccc1C(=O)N1CCCC1c1ccccc1Cl (stereo unspecified),2,-3
NC(=NS(=O)(=O)c1ccc(Cl)cc1)c1ccc(F)cc1,6,0
O=C1ON=C2C3CC4CC12CC1(C3)C(=O)ON=C41,-5,-2
COc1ccc(Cl)cc1CN1CCN(c2ccc(N3C(=O)COCC3=O)cc2[N+](=O)[O-])CC1,-8,79*
O=C(Cc1cccc(F)c1)N1CCC(n2nc(-c3ccsc3)ccc2=O)CC1,-4,35
CCCn1ccc2oc(C)c(C(=O)N3CCN(c4ccccc4)CC3)c2c1=O,1,29
O=C(NCCc1c[nH]c2ccccc12)c1cc2n(n1)C(C(F)(F)F)CC(c1ccco1)N2 (stereo unspecified),-2,62*
O=C(O)c1ccc(NC2=CC(=NS(=O)(=O)c3ccccc3)c3ccccc3C2=O)cc1,7,62*
CN(Cc1ccccc1F)c1cc2c(c3c1ccn3C)C1CCC2C1 (stereo unspecified),0,56*
O=[N+]([O-])c1ccc(N2CCN(CCO)CC2)c2ncccc12,-1,5
CC(C)C1C(=O)N(Cc2cn(Cc3ccco3)nn2)CCS(=O)(=O)N1Cc1ccc(-c2ccccc2)cc1 (stereo unspecified),-1,73*
CCc1ccccc1NC(=O)NC1CCN(c2nc3ccccc3n(CC)c2=O)CC1,2,9
COc1ccccc1C(=O)Nc1ccc(N2CCCC2)cc1,0,61*
COC(=O)C1CN(Cc2ccc(C)cc2)CCS(=O)(=O)N1Cc1cn(Cc2ccc(F)cc2)nn1 (stereo unspecified),-7,3
COc1ccc(CNc2ccc3c(c2)CCC3)cc1Br,4,77*
Cc1ccc(C2=NN(C(=O)CN3CCOCC3)C(c3ccccc3Cl)C2)cc1C (stereo unspecified),-4,25
COc1ccc(N2C(=O)C3CCCN3C2c2cccc(C)c2)cc1Cl (stereo unspecified),-5,1
CC1CCN(C(=O)c2csc(N3CCN(c4ccccc4)CC3)n2)CC1,-6,40
CC1C(=O)N(c2ccc(Cl)cc2)CCN1C(=O)c1ccccc1F (stereo unspecified),2,-7
CN1CCN(C(=O)c2csc(N3CCN(c4ccccc4F)CC3)n2)CC1,-3,27
O=C(NCc1ccccn1)c1ccc2c(c1)NC(=O)C(N1CCCC1)S2 (stereo unspecified),-11,58*
SMILES,Pf apPOL block,mHTT CaM bind
COc1ccc2c(c1)NC(C)(C)C=C2C,/,18
Cc1ccccc1CN1C(=O)C(=O)c2cc(Cl)ccc21,-5,51*
CC(=O)C1=C(C)NC(SCC(=O)c2ccccc2)=C(C#N)C1c1ccc(Cl)cc1 (stereo unspecified),5,-22
CCOc1ccc2nc(C)cc(Nc3ccc(OCc4ccccc4Cl)cc3)c2c1,-2,98*
CCN1C=C(Cc2ccc(F)cc2)C2=C(C1)C(c1ccc(F)cc1)C(C#N)=C(N)O2 (stereo unspecified),-14,85*
O=C1C=CC(=NS(=O)(=O)c2ccc(Br)cc2)C=C1,-6,24
COc1cc(O)c2c(c1)oc(=O)c1c3cc(O)c(O)cc3oc21,51*,/
CC(C(=O)Nc1cccc2c1C(=O)c1ccccc1-2)N1C(=O)C2C3C=CC(C3)C2C1=O (stereo unspecified),-1,61*
Cc1oc2ccc(OCc3ccccc3)cc2c1C(=O)O,0,-5
COc1ccc(C(=O)ON=C(c2cccs2)C(C)(C)C)cc1,-17,/
CC(=O)N1CCC2(CC1)N=C(c1cc(Cl)ccc1O)CC(c1ccc(F)cc1)N2 (stereo unspecified),-3,100*
